High-throughput results deposited in PubChem BioAssay by The Scripps Research Institute Molecular Screening Center.
The list is not random: actives were taken first. Their share in the collection is about 1.6%.
MOR-DOR inv ag: inverse agonists of MOR-DOR heterodimerization, primary screen, cell-based, luminescence. Mu-type opioid receptor (Homo sapiens) + Delta-type opioid receptor (Homo sapiens), …. cell-based MOR-DOR heterodimer luminescence, inverse agonism. inhibition, % at 9.3 µM. hit rate 0.21% among 340,000; in the data active = inhibition above about 22%, passing the limit was not always enough;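 note: 0% = cells with DMSO and 100% = wells without cells with DMSO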
m5-HT2A agonist: mouse Htr2a agonists via beta-arrestin recruitment, primary screen, cell-based, luminescence; 5-hydroxytryptamine receptor 2A (Mus musculus), P35363; CHO-K1 mHTR2A beta-arrestin complementation; percent of 30 µM serotonin response; activation, % at 7.6 µM; hit rate 0.66% among 360,000;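 active = activation above a run cutoff, the mean activation of all tested compounds plus 3 SD, cut at about 14% in these data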;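 note: 0% = plate median of compound wells and 100% = 30 µM serotonin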
Target sequence (P35363 whole entry, looked up): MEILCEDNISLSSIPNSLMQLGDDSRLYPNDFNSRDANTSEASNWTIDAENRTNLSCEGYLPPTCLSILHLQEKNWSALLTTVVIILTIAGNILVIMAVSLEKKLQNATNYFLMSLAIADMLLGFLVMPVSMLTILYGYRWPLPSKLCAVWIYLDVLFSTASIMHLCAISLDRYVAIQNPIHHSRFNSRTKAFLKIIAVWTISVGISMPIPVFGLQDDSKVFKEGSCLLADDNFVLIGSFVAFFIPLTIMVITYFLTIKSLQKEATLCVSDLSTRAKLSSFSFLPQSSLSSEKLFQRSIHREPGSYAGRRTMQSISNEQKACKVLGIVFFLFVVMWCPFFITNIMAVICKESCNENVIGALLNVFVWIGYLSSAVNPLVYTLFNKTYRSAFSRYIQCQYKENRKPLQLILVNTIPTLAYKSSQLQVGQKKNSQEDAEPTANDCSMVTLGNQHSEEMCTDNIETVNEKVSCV
HTR5A inv ag: HTR5A inverse agonists in luminescence cell assay, primary screen, counter-screen for OPRM1-OPRD1 heterodimer inverse agonist project, full-deck HTS | hit rate 0.083% among 340,000 | inhibition, % at 9.3 µM | HTR5A cell line, inverse agonism | AID 504634, 2011; in the data active = inhibition mostly above about 23%, no sharp cut-off; inactive = mostly below about 18%;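 note: 0% = cells with DMSO and 100% = no-cell wells with DMSO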
OPRM1-OPRD1 ag: agonists of OPRM1-OPRD1 heterodimerization, primary screen, cell-based, luminescence. hit rate 0.3% among 340,000. activation, % at 9.3 µM. cells. Mu-type opioid receptor (Homo sapiens) + Delta-type opioid receptor (Homo sapiens), …; in the data active = activation above about 18%;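 note: 0% = vehicle-treated cells and 100% = reference agonist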
HTR5A ag ctr: HTR5A agonists in luminescence cell assay, primary screen, counter-screen for OPRM1-OPRD1 heterodimer agonist project, full-deck HTS | 5-hydroxytryptamine receptor 5A (Homo sapiens), P47898 | cell-based | activation, % at 9.3 µM | hit rate 0.61% among 340,000 | AID 504692, 2011; in the data active = activation mostly above about 9.5%, no sharp cut-off; inactive = mostly below about 7.6%;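 note: 0% = cells with vehicle only and 100% = reference agonist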
Numbers without * were called inactive; . = not tested or not shown.

SMILES	MOR-DOR inv ag	m5-HT2A agonist	HTR5A inv ag	OPRM1-OPRD1 ag	HTR5A ag ctr
CCCOc1ccc(F)cc1-c1cc(C(=O)NCc2cccc(Cl)c2)[nH]n1	.	-4	.	.	.
CCCC(=Nc1ccccc1OC)C1=C(O)CC(c2ccccc2)CC1=O (stereo not drawn)	-9	3	31	2	-2
Cc1c(Br)cccc1NC(=O)C1(C)CCN1C(C)C (stereo not drawn)	.	-2	.	.	.
Cc1ccc(-c2nnc(SCC(=O)N/N=C/c3ccccc3C(=O)O)n2-c2ccc(C)cc2)cc1	-3	-1	-22	1	8
Clc1ccc(/C=C/c2nc3ccccc3[nH]2)c(Cl)c1	-33	0	-17	7	13*
C[C@@H]1ON(C)[C@H]2C[C@H]3c4[nH]c5ccc(-c6ccc7c(c6)OCO7)cc5c4CCN3C(=O)[C@@H]12	.	-8	.	.	.
O=C1N/C(=C\c2ccc(O)cc2)C(=O)c2ccccc21	-33	10	18	6	12*
CCN1CCCC1CNS(=O)(=O)c1ccc(Cl)c(C(F)(F)F)c1 (stereo not drawn)	14	-3	22	-3	13*
O=C(NCc1ccco1)c1ccc(Br)s1	14	-1	6	-3	0
CN(C)C(=O)C[C@@H]1CC[C@@H](NC(=O)C2CCC2)[C@@H](CO)O1	.	0	.	.	.
CCCOc1ccc(-c2c(C(=O)N/N=C/c3ccc(C)o3)nnn2-c2nonc2N)cc1	-101	-6	-37	19*	9.8*
COc1ccc(Nc2nc(Nc3ccc(OC)cc3)nc(-n3[nH]c(=O)c(C)c3C)n2)cc1	17	3	43*	-3	-3
CCN(CC)CCNC(=O)c1cc2c(s1)-c1ccccc1SC2	-21	-19	-48	4	13*
COc1ccc(-c2cn(-c3ccc(C)c(Cl)c3)c(=S)[nH]2)cc1OC	-23	6	-43	5	12*
CCOC(=O)CNC(=O)CSc1nc(N(C)C)nc(N2CCOCC2)n1	-13	-1	-11	3	11*
Cc1ccc(CN2C(=O)c3ccccc3C2c2nnnn2-c2c(C)cccc2C)cc1 (stereo not drawn)	.	-2	.	.	.
COc1ccccc1NC(=O)CSc1nncn1N	10	11	-2	-2	13*
C[C@H]1CN([C@@H](C)CO)C(=O)CCCn2nncc2CO[C@@H]1CN(C)S(=O)(=O)c1ccc(Oc2ccccc2)nc1	.	6	.	.	.
CC(C)(C)OC(=O)N1CCc2onc(-c3ccccc3[N+](=O)[O-])c2C1=O	.	-4	.	.	.
O=C(NCc1ccco1)c1ccc(C(=O)NCc2ccco2)s1	10	-10	-7	-2	10*
Nc1nonc1-n1nnc(C(=O)N/N=C/c2ccc(Br)cc2)c1-c1ccc2c(c1)OCO2	0	5	-23	0	2
c1coc(-c2cc3nc(NC4CCCCC4)ccn3n2)c1	.	-3	.	.	.
O=C(Nc1cccc(C(F)(F)F)c1)c1csc([C@@H]2O[C@H](CO)[C@@H](O)[C@H]2O)n1	.	0	.	.	.
COc1ccccc1CCc1nnc(CCC(=O)NC(C)Cc2ccsc2)o1 (stereo not drawn)	-11	8	-28	2	9.9*
O=C(CSc1nnc(-c2ccccc2)n1-c1ccc(Cl)cc1)N/N=C/c1ccccc1C(=O)O	-5	2	-15	1	12*
SMILES	MOR-DOR inv ag	m5-HT2A agonist	HTR5A inv ag	OPRM1-OPRD1 ag	HTR5A ag ctr
COc1ccc(-c2cn(-c3ccc(C)c(C)c3)c(=S)[nH]2)cc1OC	4	3	-8	-1	2
COc1ccc(NC(=O)CSc2nncn2N)c(OC)c1	4	-1	-17	-1	1
Nc1nc2ccccc2cc1C(=O)NCc1cccs1	.	1	.	.	.
COc1ccccc1C1CCN(C(=O)c2ccccc2)CC1	4	-1	-21	-1	6
Cc1cccc(C)c1NC(=O)C1c2ccccc2OCC(=O)N1CCc1ccccc1 (stereo not drawn)	.	2	.	.	.
Clc1ccc(/C=C/c2nc3ccccc3[nH]2)cc1	-12	-4	-23	3	8
O=S(=O)(c1ccc2c(c1)OCCO2)N1CCN(Cc2ccccc2)CC1	4	-8	-14	-1	14*
Cc1cc(CC(=O)O)n(C)c1C(=O)c1ccc(Cl)cc1	13	-1	-40	-2	9.7*
COCCN(CCOC)Cc1cc(=O)oc2cc(C)cc(C)c12	.	3	.	.	.
COc1cc(C(=O)NCCNc2nc3ccc(C)cc3cc2C#N)cc(OC)c1OC	7	8	3	-1	-1
CC1(C(=O)NCc2cccnc2)Cc2c(-c3cccc(C(F)(F)F)c3)ccnc2O1 (stereo not drawn)	.	5	.	.	.
COc1ccc(N2CC(O)(c3ccc(C)cc3)[N+]3=C2CCCC3)cc1 (stereo not drawn)	12	-6	-37	-3	13*
COc1ccc2nc(NCCCNC(=O)c3cc(OC)c(OC)c(OC)c3)c(C#N)cc2c1	0	-3	-4	0	14*
CCOC(=O)C1=CCN(S(=O)(=O)c2ccc(Cl)cc2)C1c1cccc(C)c1 (stereo not drawn)	.	-5	.	.	.
CC#CCN(Cc1ccco1)C(=O)c1ccc(OC2CCN(Cc3ccccn3)CC2)cc1	12	-10	-30	-2	9.8*
COc1cc(OC)cc(C(=O)NCC(=O)N2CCN(S(=O)(=O)c3ccccc3F)CC2)c1	18	-2	5	-5	1
O=C(NCC(=O)N1CCN(S(=O)(=O)c2ccccc2F)CC1)c1ccc2c(c1)OCO2	12	2	-31	-2	12*
CC(C)CC1NC(=O)c2cccnc2-n2c1nc1cc(F)ccc1c2=O (stereo not drawn)	.	-3	.	.	.
Nc1cc2nsnc2cc1Br	-190	3	-34	32*	13*
CCOc1ccc(-c2c(C(=O)N/N=C/c3ccc(C)o3)nnn2-c2nonc2N)cc1	17	1	0	-3	0
O=C(Nc1ccc(F)c(Cl)c1)c1cc(C2CCCCN2C(=O)CCc2ccccc2)on1 (stereo not drawn)	.	-5	.	.	.
CC(C)N(C(=O)CSc1nc2ccccc2n1Cc1ccccc1)C(C)C	4	-4	-23	-1	10.0*
Nc1nonc1-n1nnc(C(=O)N/N=C/c2cccc(Cl)c2)c1-c1ccc2c(c1)OCO2	8	-1	16	-2	10*
COc1ccccc1C1CCN(C(=O)c2cnn(-c3ccccc3)c2C)CC1	-3	2	-1	1	12*
COCCn1c(N)c(C(=O)NS(=O)(=O)c2ccc(C)cc2)c(=O)[nH]c1=O	5	2	-29	-1	11*
COc1ccccc1N=C(C)C1=C(O)CC(c2ccccc2)CC1=O (stereo not drawn)	1	-3	-59	0	8.9*
Nc1cccc2nsnc12	-9	-1	1	2	-3
CCOC(=O)C1(C)CCCCCN1C(=O)c1csnn1 (stereo not drawn)	.	-4	.	.	.
